This note sets out measurements from PubChem BioAssay (NCATS).

Where “and” joins values, the source holds several entries; their conditions need not be identical. Equal values may be shown once. Inconclusive results are not listed. Calls of active or inactive are those of the source. Unless noted, calls follow the shape of the dose curve; as a rule, active = well fitted curve in the direction sought with a large enough effect; inconclusive = small, poorly fitted or top-dose-only effect, or another doubt; inactive = no such curve, though single readings can be large; an effect the other way counts as inactive or inconclusive. Where a SMILES comes first, the peptide text is derived from it.

Experiment [1] addresses Luciferin 4-monooxygenase (Photinus pyralis) (UniProt P08659). As to the kind of experiment: Biochemical firefly luciferase enzyme assay for NPC (AID 624030).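 Also: purified P. pyralis luciferase at 10 nM with luciferin and ATP substrate; series mostly up to about 59 µM; 0% = DMSO and -100% = full luciferase inhibition by PTC124 control; nearly all actives have a fitted effect of over 70% in size.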 The method in brief:
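Counter-screen for direct inhibition of the luciferase enzyme by approved-drug library compounds, run at 10 nM enzyme in 50 mM Tris acetate (final). Luminescence was read within 5 min of enzyme-buffer addition and normalized to PTC124 versus DMSO (0%).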

Experiment [2] in a line: qHTS to identify inhibitors of the type 1 interferon - major histocompatibility complex class I in skeletal muscle: primary screen against the NCATS Mechanism Interrogation Plate v5.0 (MIPE) Libary (AID 1347411). Also: nearly all actives have a fitted effect of over 65% in size. Also: potency is read from the fitted curve at half-maximal effect.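 As to activity change, negative = inhibition: plate controls were vehicle for no effect and reference inhibitor for full effect.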 The gist of the method:
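IFN-beta-driven (4 ng/ml) HLA-B-HiBit expression in CRISPR-tagged C25cl48 myoblasts; compounds 11-pt, 1:3, max 46 uM, 24 hr exposure; lytic NanoLuc complementation luminescence.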

Experiment [3] can be described thus: Primary qHTS for inhibitors of nuclear receptor binding SET domain protein 2 (NSD2) in an isogenic RCH-ACV NSD2 p.E1099K mutant (9B) (AID 1645876). Also: nearly all actives have a fitted effect of over 70% in size. Also: potency is read from the fitted curve at half-maximal effect. As to activity change, negative = viability loss: % is scaled to controls: 0 for no effect and ±100 for the full control effect.
The nature of experiment [4]: Primary qHTS for inhibitors of nuclear receptor binding SET domain protein 2 (NSD2) in an RCH-ACV wild type WT cells (2C) (AID 1645877). Also: nearly all actives have a fitted effect of over 70% in size. Also: potency is read from the fitted curve at half-maximal effect.
The target of experiment [5] is Phospholipid hydroperoxide glutathione peroxidase GPX4 (Homo sapiens) (UniProt P36969). In words: Primary qHTS Assay for Inhibitors of Recombinant Selenoprotein Glutathione Peroxidase 4 (GPX4) (AID 1845192). Also: nearly all actives have a fitted effect of over 65% in size. As to activity change, negative = inhibition: series mostly up to about 50 µM; % is scaled to controls: 0 for no effect and ±100 for the full control effect. Conditions: outcome: dose series up to 50 µM unless noted. The method in brief:
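qHTS, GR-coupled: GPX4 200 nM + cpd 30 min RT → GSH 1 mM, NADPH 0.5 mM, GR 100 nM → CHP 0.5 mM start; fluor 340/450 at t0 and t15 min; no-enzyme wells as control.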

A short description of experiment [6]: qHTS drug screen for cell cycle checkpoint inhibitors in PARPi-resistant BRCA-mutant ovarian cancer cell lines. (AID 1963452; calls by dose curve). The conditions noted are these: PEO1/OlaR viability, CellTiter-Glo luminescence, 96 h, stronger effect = lower value. The gist of the method: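 PEO1, PEO4 and PEO1/OlaR ovarian cancer cells, 600 per well, exposed 96 h at 37C to a dilution series. Viability read by CellTiter-Glo luminescence, normalized to DMSO and empty wells; activity summarized as Z-AUC.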

In experiment [7] the target is Glutathione peroxidase 1 (Homo sapiens) (UniProt P07203). In words: Primary qHTS Assay for Inhibitors of Recombinant Selenoprotein Glutathione Peroxidase 1 (GPX1) (AID 1845191). Also: nearly all actives have a fitted effect of over 65% in size. As to activity, negative = inhibition: % is scaled to controls: 0 for no effect and ±100 for the full control effect. The method in brief:
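GPX1 10 nM, GR 100 nM, GSH 1 mM, NADPH 0.5 mM, CHP 0.5 mM (final). 30-min cpd preincubation, RT. Ex340/Em450 read t=0, t=15 min.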

The mark [8] stands for this setting: measured here: PEO1 parental Z-AUC.

Glutathione peroxidase 1 (Homo sapiens), sequence (P07203 whole entry, looked up): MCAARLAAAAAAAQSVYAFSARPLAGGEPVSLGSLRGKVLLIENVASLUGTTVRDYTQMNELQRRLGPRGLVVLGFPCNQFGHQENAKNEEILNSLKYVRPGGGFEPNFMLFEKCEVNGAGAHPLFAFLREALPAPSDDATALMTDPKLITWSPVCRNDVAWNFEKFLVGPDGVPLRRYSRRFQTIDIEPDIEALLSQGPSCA
Phospholipid hydroperoxide glutathione peroxidase GPX4 (Homo sapiens), sequence (P36969 whole entry, looked up): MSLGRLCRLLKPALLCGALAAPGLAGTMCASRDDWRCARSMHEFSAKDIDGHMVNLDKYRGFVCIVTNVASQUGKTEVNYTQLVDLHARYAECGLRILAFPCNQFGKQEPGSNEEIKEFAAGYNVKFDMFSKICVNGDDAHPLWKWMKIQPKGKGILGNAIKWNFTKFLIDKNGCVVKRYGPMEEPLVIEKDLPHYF
Luciferin 4-monooxygenase (Photinus pyralis), sequence (P08659 whole entry, looked up): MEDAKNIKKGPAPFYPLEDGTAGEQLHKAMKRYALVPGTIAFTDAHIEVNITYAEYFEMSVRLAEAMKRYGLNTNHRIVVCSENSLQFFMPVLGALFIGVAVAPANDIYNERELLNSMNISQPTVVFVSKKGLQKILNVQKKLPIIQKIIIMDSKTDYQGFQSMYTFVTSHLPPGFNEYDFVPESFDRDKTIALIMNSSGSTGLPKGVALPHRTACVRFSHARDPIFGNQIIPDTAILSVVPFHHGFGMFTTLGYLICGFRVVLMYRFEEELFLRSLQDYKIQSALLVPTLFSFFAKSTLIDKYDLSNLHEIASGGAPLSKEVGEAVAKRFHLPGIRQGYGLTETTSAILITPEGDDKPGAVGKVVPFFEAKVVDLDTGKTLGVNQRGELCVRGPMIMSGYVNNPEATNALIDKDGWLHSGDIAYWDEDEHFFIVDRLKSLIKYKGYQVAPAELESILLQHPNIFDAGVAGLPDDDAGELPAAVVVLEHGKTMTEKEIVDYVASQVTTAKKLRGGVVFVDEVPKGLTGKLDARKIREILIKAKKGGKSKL

With `Nc1nc(F)nc2c1ncn2[C@@H]1O[C@H](COP(=O)(O)O)[C@@H](O)[C@@H]1O`, the Potency entry in experiment [1], in experiment [2] and in experiment [5] was “inactive” throughout. In addition, the Potency in experiment [3] and in experiment [4] was 1.86 µM (active) each time. Besides, the Z-AUC in experiment [6] was -1.15 (inactive) and -1.44 (inactive); in experiment [6] (setting [8]), -1.36 and -1.18; in experiment [6] (measured here: PEO4 Z-AUC) it was -0.49 and -0.861.

As for `O=C(Nc1nccs1)C(c1cc(F)ccc1O)N1Cc2ccccc2C1=O` (stereo unspecified), the Potency entry in experiment [2], in experiment [3], in experiment [4] and in experiment [7] was “inactive” each time. Besides, the Z-AUC in experiment [6] is -0.378 (inactive); in experiment [6] (setting [8]), -0.736; in experiment [6] (measured here: PEO4 Z-AUC) it was -0.75.

Regarding `CCN1C(=O)CNc2ncc(-c3ccc(-c4ncn[nH]4)nc3C)nc21`, the Potency in experiment [2] was 2.94 µM (active); in experiment [3], 0.833 µM (active); in experiment [4] it was 0.742 µM (active). The Z-AUC in experiment [6] was 0.377 (inactive); in experiment [6] (setting [8]) it was 0.759; in experiment [6] (measured here: PEO4 Z-AUC) it was 0.275.

For the molecule `Cc1cc(O)cc2c1[C@]1(C)CC[C@H]3C(C)(C)CCC[C@]3(C)[C@H]1C2`, in experiment [2], the activity change, negative = inhibition was -19.8% [at 5.1 µM] (inactive). For the same molecule, the activity change, negative = viability loss in experiment [3] is -32.6% [at 4.96 µM] (inactive). Moreover, the activity, negative = inhibition in experiment [7] was -4.81% [at 4.49 µM] (inactive). For the same molecule, the outcome in experiment [5] is “inactive [at 4.52 µM]”. The figures for the Z-AUC in experiment [6], in experiment [6] (setting [8]) and in experiment [6] (measured here: PEO4 Z-AUC) were 1.24 (inactive), 0.915 and 1, respectively.

Regarding `O=C(Nc1cnn2ccc(N3CCC[C@@H]3c3cc(F)ccc3F)nc12)N1CC[C@H](O)C1`, the Potency result in experiment [2], in experiment [3] and in experiment [4] was “inactive” in each case. Further, the Z-AUC in experiment [6] is 1.28 (inactive); in experiment [6] (setting [8]) it was 1.7; in experiment [6] (measured here: PEO4 Z-AUC), 1.78.

With `CCC(=O)O[C@]1(C(=O)CO)CC[C@H]2[C@@H]3CCC4=CC(=O)CC[C@]4(C)[C@H]3CC[C@@]21C`, the Potency entry in experiment [2], in experiment [3], in experiment [4] and in experiment [5] was “inactive” in each case. Besides, the Z-AUC in experiment [6] was 1.13 (inactive); in experiment [6] (setting [8]), 0.73; in experiment [6] (measured here: PEO4 Z-AUC), 1.13.

Regarding `O=C(NO)c1cnc(NC2(c3cccc(F)c3)CCCCC2)nc1`, the Potency result in experiment [2] and in experiment [5] was “inactive” throughout. Moreover, the Potency in experiment [3] and in experiment [4] was 14.8 µM (active) in each case. Also, the Z-AUC is -1.41 (inactive) in experiment [6], -0.775 in experiment [6] (setting [8]) and -0.635 in experiment [6] (measured here: PEO4 Z-AUC).

On to `N[C@@H](CCC(=O)O)C(=O)N[C@@H](Cc1c[nH]c2ccccc12)C(=O)O` (H-Glu-Trp-OH), for which the Potency entry in experiment [2], in experiment [3], in experiment [4] and in experiment [5] was “inactive” each time. The values for the Z-AUC in experiment [6], in experiment [6] (setting [8]) and in experiment [6] (measured here: PEO4 Z-AUC) were 1.08 (inactive), 0.582 and 0.474, respectively.

On to `C[C@@H]1CC(=O)Nc2cccc(-c3ccc4c(c3)c(-c3cnn(C)c3)nn4C)c2N1`, for which the Potency result in experiment [2] and in experiment [7] was “inactive” each time. The Potency in experiment [3] is 0.742 µM (active); in experiment [4] it was 0.662 µM (active). Also, the Z-AUC in experiment [6] is 1.34 (inactive); in experiment [6] (setting [8]), 1.02; in experiment [6] (measured here: PEO4 Z-AUC), 1.12.

As to `Cc1cc(C)c(S(=O)(=O)N(CCc2cccc(Br)c2)Cc2ccc(-c3cccc(S(C)(=O)=O)c3)cc2)c(C)c1`, the Potency result in experiment [2], in experiment [3], in experiment [4] and in experiment [5] was “inactive” in each case. Also, the Z-AUC in experiment [6] is 0.662 (inactive); in experiment [6] (setting [8]) it was 0.747; in experiment [6] (measured here: PEO4 Z-AUC), 0.467.

Turning to `Cc1cc(C)cc(Oc2ccc(CNC(=O)[C@H](C)N)cc2C)c1`, the Potency result in experiment [2] and in experiment [5] was “inactive” each time. Also, the Potency in experiment [3] and in experiment [4] was 18.6 µM (active) in each case. In addition, the Z-AUC in experiment [6] is 1.6 (inactive); in experiment [6] (setting [8]) it was 1.04; in experiment [6] (measured here: PEO4 Z-AUC) it was 1.3.

Take `CS(=O)(=O)c1ccc(-c2cnc(NCc3ccco3)n3cnnc23)cc1`: the Potency result in experiment [2], in experiment [3] and in experiment [4] was “inactive” in each case. For the same molecule, the Z-AUC in experiment [6] was 1.04 (inactive); in experiment [6] (setting [8]) it was 0.794; in experiment [6] (measured here: PEO4 Z-AUC), 1.01.

As for `CN1C(=O)[C@@H](NC(=O)c2cc(Cc3ccccc3)on2)COc2ccccc21`, the Potency result in experiment [2], in experiment [3], in experiment [7] and in experiment [5] was “inactive” each time. Further, the Z-AUC in experiment [6] is 0.979 (inactive); in experiment [6] (setting [8]), 0.721; in experiment [6] (measured here: PEO4 Z-AUC), 1.08.

Consider `CC1(C(=O)O)CCC2(C)CCC3(C)C(=CC(=O)C4C5(C)CCC(OC6OC(C(=O)O)C(O)C(O)C6OC6OC(C(=O)O)C(O)C(O)C6O)C(C)(C)C5CCC43C)C2C1` (stereo unspecified), for which the Potency result in experiment [2], in experiment [3], in experiment [4] and in experiment [5] was “inactive” each time. In addition, the Z-AUC was -0.447 (inactive) in experiment [6], 1.94 in experiment [6] (setting [8]) and 1.74 in experiment [6] (measured here: PEO4 Z-AUC).
